Results on 25 compounds are retold here after the supplement of paper PMC4709259.

SMILES strings stand for the structures. Structures can show the parent of a compound that is named as a salt. ± gives the standard deviation.

The subject of assay [1] is Jurkat. Briefly: mean cell size (FSC-A) relative to DMSO control (fraction of control); higher = larger cells. Particulars: 48 h. The method in brief:
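Jurkat cells seeded at 600 cells/µl were incubated 1 h, then exposed for 48h to the Enzo Screen-Well FDA Approved Drug Library v2.0 at 25µM in 0.9% (v/v) final DMSO. Drugs that cut counts below 20% of controls were diluted 10-fold and retested, down to 25nM. Cell count and mean cell size (forward scatter area) were read on an Accuri C6 flow cytometer, relative to solvent-only controls. Plates held 6-12 controls; values are means of 3 biological replicates.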

Assay [2] concerns Jurkat. Kind of assay: cell count relative to DMSO control (fraction of control); higher = more cells (less growth inhibition). Particulars: 48 h.

Take `CCCC(C)(COC(N)=O)COC(N)=O` [Meprobamate (Schedule Iv)] (concentration: 25 µM): the mean cell size with Jurkat [1] turned out to be 1.08 ± 0.036. Moreover, the cell count in the assay on Jurkat [2] was 0.941 ± 0.069.
On the same counts, the results for `CC1C=CC=CCCC=CC=CC=CC=CC(OC2OC(C)C(O)C(N)C2O)CC2OC(O)(CC(O)C(O)CCC(O)CC(O)CC(O)CC(=O)OC(C)C(C)C1O)CC(O)C2C(=O)O` (stereo not given) [Nystatin] (concentration: 25 µM) are 0.8944 ± 0.0084 and 0.729 ± 0.11.
On the same counts, the results for `Cc1c(N)nc(C(CC(N)=O)NCC(N)C(N)=O)nc1C(=O)NC(C(=O)NC(C)C(O)C(C)C(=O)NC(C(=O)NCCc1nc(-c2nc(C(=O)NCCC[S+](C)C)cs2)cs1)C(C)O)C(O[C@@H]1O[C@@H](CO)[C@@H](O)[C@H](O)[C@@H]1O[C@H]1O[C@H](CO)[C@@H](O)[C@H](OC(N)=O)[C@@H]1O)c1cnc[nH]1` (stereo not given in full) [Bleomycin Sulfate] (concentration: 2.5 µM) are 1.33 ± 0.048 and 0.297 ± 0.043.
In turn, `Cl[C@H]1[C@H](Cl)[C@@H](Cl)[C@@H](Cl)[C@H](Cl)[C@H]1Cl` [Lindane] (concentration: 25 µM) had a mean cell size with Jurkat [1] of 0.981 ± 0.037. Moreover, the cell count in the assay with Jurkat [2] is 0.667 ± 0.091.
On the same counts, the results for `CC1(C)C(C=C(Cl)Cl)C1C(=O)OCc1cccc(Oc2ccccc2)c1` (stereo not given) [Permethrin] (concentration: 25 µM) are 1.03 ± 0.068 and 1.05 ± 0.08.
The compound `C=CCN1CC[C@]23c4c5ccc(O)c4O[C@H]2C(=O)CC[C@@]3(O)[C@H]1C5` [Naloxone·HCl] (concentration: 25 µM) displayed a mean cell size with Jurkat [1] of 0.947 ± 0.018. In the assay with Jurkat [2], this compound had a cell count of 0.96 ± 0.071.
Consider `CC(=O)O[C@H]1C[C@@H]2CC[C@@H]3[C@H](CC[C@@]4(C)[C@H]3C[C@H]([N+]3(C)CCCCC3)[C@@H]4OC(C)=O)[C@@]2(C)C[C@@H]1[N+]1(C)CCCCC1` [Pancuronium·2Br] (concentration: 25 µM), for which, in the assay on Jurkat [1], the mean cell size turned out to be 0.963 ± 0.015. This compound also had a cell count in the assay on Jurkat [2] of 1.12 ± 0.09.
On to `CN1C(=O)C(O)N=C(c2ccccc2)c2cc(Cl)ccc21` (stereo not given) [Temazepam] (concentration: 25 µM), for which, in the assay on Jurkat [1], the mean cell size was found to be 0.805 ± 0.037. The compound also registered a cell count in the assay with Jurkat [2] of 0.916 ± 0.032.
In the assay with Jurkat [1], `N[C@@H]1C[C@H]1c1ccccc1.N[C@H]1C[C@@H]1c1ccccc1` [Tranylcypromine Hemisulfate] (concentration: 25 µM) returned a mean cell size of 0.926 ± 0.0078. The same compound had a cell count in the assay with Jurkat [2] of 0.931 ± 0.063.
On the same counts, the results for `CN(C)[C@@H]1C(=O)C(C(N)=O)=C(O)[C@@]2(O)C(=O)C3=C(O)c4c(O)cccc4[C@@](C)(O)[C@H]3C[C@@H]12` [Tetracycline] (concentration: 25 µM) are 0.998 ± 0.064 and 0.556 ± 0.046.
As for `COC[C@@H](NC(C)=O)C(=O)NCc1ccccc1` [Lacosamide] (concentration: 25 µM), the mean cell size in the assay with Jurkat [1] turned out to be 0.927 ± 0.067. For the same compound, the cell count in the assay with Jurkat [2] worked out at 0.639 ± 0.031.
In turn, `C[N+]1(C)CCCC(OC(=O)C(O)(c2ccccc2)c2ccccc2)C1` (stereo not given) [Mepenzolate Bromide] (concentration: 25 µM) displayed a mean cell size in the assay with Jurkat [1] of 0.91 ± 0.039. This compound also displayed a cell count in the assay with Jurkat [2] of 1.15 ± 0.042.
Regarding `C[N+]1(C)[C@@H]2CC(OC(=O)[C@H](CO)c3ccccc3)C[C@H]1[C@@H]1O[C@@H]12` (stereo partly drawn) [Methscopolamine Bromide ((-)-Scopolamine Methyl Bromide)] (concentration: 25 µM), in the assay with Jurkat [1], the mean cell size is 1.05 ± 0.046. In addition, the cell count in the assay with Jurkat [2] is 0.683 ± 0.089.
Take `CN1C(=O)CN=C(c2ccccc2)c2cc(Cl)ccc21` [Diazepam] (concentration: 25 µM): the mean cell size with Jurkat [1] is 0.911 ± 0.048. This compound also came in with a cell count in the assay with Jurkat [2] of 0.925 ± 0.098.
On the same counts, the results for `O=C1CC[C@@]2(O)[C@H]3Cc4ccc(O)c5c4[C@@]2(CCN3CC2CC2)[C@H]1O5` [Naltrexone·HCl] (concentration: 2.5 µM) are 0.985 ± 0.049 and 0.399 ± 0.091.
On the same counts, the results for `O=C(O[C@H]1C[C@H]2CC[C@@H](C1)[N+]21CCCC1)C(O)(c1ccccc1)c1ccccc1` [Trospium Chloride] (concentration: 25 µM) are 1.07 ± 0.049 and 0.982 ± 0.079.
In turn, `O=[N+]([O-])O[C@H]1CO[C@H]2[C@@H]1OC[C@H]2O[N+](=O)[O-]` [Isosorbide Dinitrate] (concentration: 25 µM) came in with a mean cell size in the assay on Jurkat [1] of 0.945 ± 0.023. In the assay on Jurkat [2], the cell count amounted to 1.04 ± 0.081.
Compound `CN1CCN(C(=O)O[C@H]2c3nccnc3C(=O)N2c2ccc(Cl)cn2)CC1` [Eszopiclone] (concentration: 25 µM) displayed a mean cell size with Jurkat [1] of 1.01 ± 0.025. The compound also yielded a cell count in the assay with Jurkat [2] of 0.796 ± 0.072.
On the same counts, the results for `COc1cccc(C2(O)CCCCC2CN(C)C)c1` (stereo not given) [Tramadol·HCl] (concentration: 25 µM) are 0.938 ± 0.042 and 0.58 ± 0.18.
On the same counts, the results for `Cc1nnc2n1-c1ccc(Cl)cc1C(c1ccccc1Cl)=NC2` [Triazolam] (concentration: 25 µM) are 0.935 ± 0.05 and 0.992 ± 0.11.
As to `CN1C[C@H](C(=O)N[C@]2(C)O[C@@]3(O)[C@@H]4CCCN4C(=O)[C@H](Cc4ccccc4)N3C2=O)C=C2c3cccc4[nH]cc(c34)C[C@H]21` [Ergotamine Tartrate] (concentration: 25 µM), the mean cell size in the assay with Jurkat [1] amounted to 1.07 ± 0.054. Further, in the assay on Jurkat [2], the cell count was determined as 0.745 ± 0.057.
On the same counts, the results for `CN1[C@@H]2CC[C@H]1C[C@@H](OC(=O)C(CO)c1ccccc1)C2` (stereo not given in full) [Atropine Sulfate Monohydrate] (concentration: 25 µM) are 0.974 ± 0.017 and 0.677 ± 0.057.
In the assay with Jurkat [1], `C#CCN(C)[C@H](C)Cc1ccccc1` [Selegiline·HCl] (concentration: 25 µM) returned a mean cell size of 0.9392 ± 0.0074. In the assay with Jurkat [2], this compound registered a cell count of 0.711 ± 0.098.
On the same counts, the results for `COc1cc2c(cc1OC)C1CC(=O)C(CC(C)C)CN1CC2` (stereo not given) [Tetrabenazine] (concentration: 25 µM) are 0.921 ± 0.031 and 0.833 ± 0.093.
On the same counts, the results for `O=C1CN=C(c2ccccc2Cl)c2cc([N+](=O)[O-])ccc2N1` [Clonazepam] (concentration: 25 µM) are 1.02 ± 0.06 and 0.659 ± 0.12.
